PubChem BioAssay (NCATS)
Records with an inconclusive call do not appear. A call without a number means that no potency is given here. Calls of active or inactive are those of the source. The call rests on the fitted dose curve; in most records, active means well fitted inhibition curve with a large enough effect; inconclusive means small, poorly fitted or top-dose-only effect; inactive means flat fitted curve, though single readings scatter. Square brackets hold non-standard residues; d marks the D form. Peptide text beside a SMILES is read from it. ξ: configuration not given here. ξL = CC(C)CC(N)C(=O)O

system: NAD(P)H diaphorase (Clostridium kluyveri); assay: Diaphorse counterscreen qHTS: Assay Interference Panel against the NCATS CANVASS Library (AID 1347362); settings: Diaphorase enzyme, resazurin to resorufin fluorescence; series mostly up to 57.5 µM
Text: Natural products and their derivatives continue to be wellsprings of nascent therapeutic potential. However, many laboratories have limited resources for biological evaluation, leaving their previously isolated or synthesized compounds largely or completely untested. To address this issue, the Canvass library of natural products was assembled (https://tripod.nih.gov/canvass), in collaboration with academic and industry researchers, for quantitative high-throughput screening (qHTS) across a diverse set of cell-based and biochemical assays. The pure (>85% purity by liquid chromatography/mass spectrometry [LC/MS]) Canvass library of 346 natural products were submitted by 45 academic laboratories and companies around the world. We collected pure natural products to circumvent deconvolution and structure elucidation due to time and resource limitations. The library was formatted into 1536-well plates and evaluated in 50 qHTS (in an 11-pnt concentration series) bioassays with broad scope of disease-relevant mechanisms. The resulting data set from 50 different assays was then systematically analyzed to identify overall trends and specific natural products with interesting biological activities. Reported herein are the results of each individual qHTS and their corresponding assay protocol. This assay determines potential interactions with a common fluorescent coupling enzyme, NAD(P)H-Diaphorase, to identify possible false positives in future assays. The assay measures the conversion of resazurin to fluorescent resorufin, to identify compounds that inhibit the activity of diaphorase. National Center for Advancing Translational Sciences (NCATS), Rockville, MD National Institute of Health (NIH), Bethesda, Maryland
Assay Interference counterscreen protocol 1. In a 1536 well, black solid bottom, medium binding plates (Corning 7494), 3 uL of diaphorase from Clostridium kluyveri in PBS + 0.01% Tween-20 was dispensed into columns 2 to 48, rows 1 to 32 using the Bioraptr dispenser. PBS-T solution was dispensed in column 1, rows 1 to 32 for control purposes. 2. Compounds were pin transferred (~23 nL volume) via Wako Pin-tool (Wako Automation, Richmond VA) equipped with a 1536 pin head. The assay plates were treated with compounds in a concentration series with a final concentration range of 0.2 nM to 128 uM. 3. PTC was used as a control (25 uM, n = 32, column 2, row 1-32) at a final concentration of 114.5 nM and was pin transferred via Wako Pin-tool equipped with a 1536 pin head. 4. The assay plates were incubated in the dark for 15 minutes at room temperature. 5. One microliter of 4x detection reagent (40 uM Resazurin + 40 uM NADH in PBS-T) was then added to the assay plates (column 1-48, rows 1-32) for a final assay volume of 4 uL. 6. The assay plates were further incubated in the dark for 5 minutes at room temperature. 7. Fluorescence signal was acquired via the ViewLux plate reader (PerkinElmer) using an excitation filter 525/20, emission filter 598/25; 1000 light energy, 2 second exposure, 2x binning settings.

| Compound | Potency | activity change, negative = inhibition |
| --- | --- | --- |
| COc1c(O)cc(O)c2c(=O)cc(-c3ccccc3)oc12 | inactive | – |
| CC(CCC[C@]1(C)C(=O)C=C[C@@]23C[C@]4(C)O[C@@H](C[C@@H]4[C@H]2O)C31)C(=O)O (stereo not given in full) | inactive | – |
| CN1CC[C@]23c4ccccc4N[C@H]1[C@]21CCN(C)[C@H]3Nc2ccccc21 | inactive | – |
| O=Cc1ccc2n1C[C@]1(OC2)O[C@H](CO)[C@@H](O)[C@@H]1O | inactive | – |
| COc1c(O)cc2c(c1O)C(=O)c1c(coc1C)C2=O | inactive | – |
| COc1ccc([C@@H]2c3cc4c(cc3C[C@H](C)C2C)OCO4)cc1OC (stereo not given in full) | inactive | – |
| O=Cc1ccc2n1C[C@]1(C[C@H](O)[C@@H](CO)O1)OC2 | inactive | – |
| COc1ccc([C@@H]2CC(=O)c3c(cc(O)c(C/C=C(\C)CCC=C(C)C)c3O)O2)cc1 | – | -4.24% [at 11.5 µM] (inactive) |
| CC(=O)N[C@H](C)c1nc(/C=C/C=C/C(=O)CC2CC(=O)CC[C@]2(C)O)cs1 (stereo not given in full) | inactive | – |
| C/C1=C/[C@@H](C)[C@H](O)C/C=C/CC/C=C/C(=O)O[C@@H]1[C@H](C)C(=O)CCCC1CC(=O)NC(=O)C1 | inactive | – |
| O=C1c2c(O)cc(O)cc2OC(c2ccc(O)cc2)C1O (stereo not given) | inactive | – |
| C=C1[C@@]2(C)CC3C4(C)CCC(O)C(C)(C)C4CCC3(C)[C@]1(C(=O)OC)C(=O)C(C)(O)C2=O (stereo not given in full) | inactive | – |
| CC1=C(C)C(=O)OC(C(C)C2(O)CCC3C4C5OC5C5(O)CC=CC(=O)C5(C)C4CCC32C)C1 (stereo not given) | inactive | – |
| C/C(=C\[C@H](C)C(=O)C[C@H](O)CC1CC(=O)NC(=O)C1)[C@@H]1OC(=O)CCCC/C=C/C[C@@H](O)[C@@H]1C | inactive | – |
| Cc1cc(C)c(O)c(C(=O)CC2CC(=O)NC(=O)C2)c1 | inactive | – |
| C[C@H]1C=C[C@H]2CCCC[C@@H]2[C@H]1C(=O)[C@H]1CC2=C(C(=O)O)CCN2C1=O | inactive | – |
| C[C@@]12C[C@@H](C[C@@H]3C(=O)O[C@@H](c4ccoc4)[C@H](OC(=O)c4ccccc4)[C@@H]31)OC2=O | inactive | – |
| C=C(C)CC[C@H](Cc1c(O)cc(O)c2c1O[C@H](c1ccc(O)cc1)CC2=O)C(=C)C | inactive | – |
| C/C(=C\[C@H](C)C(=O)CCCC1CC(=O)NC(=O)C1)[C@@H]1OC(=O)/C=C/CC/C=C/[C@H](O)[C@@H](O)[C@@H]1C | inactive | – |
| C/C=C1/C2=CCCN3C(=O)O[C@H]([C@H]1O)[C@H]23 | inactive | – |

| Compound | Potency | activity change, negative = inhibition |
| --- | --- | --- |
| CN1CC[C@@]23c4ccccc4N[C@@H]1[C@@]21CCN(C)[C@@H]3Nc2ccccc21 | inactive | – |
| CO[C@H]1[C@@H](OC(=O)/C(C)=C\[C@@H]2O[C@@H]2[C@H]2O[C@H]2C)[C@H](O)[C@H](OCC23C[C@@H]4[C@H](C)CC[C@H]4C4(C=O)CC2C=C(C(C)C)C34C(=O)O)O[C@@H]1C (stereo not given in full) | inactive | – |
| C[C@]12CC[C@]3(C1)[C@H](CC2=O)C[C@@H](OC(=O)c1ccccc1)[C@H]1[C@](C)(C(=O)O)CCC[C@@]13C | inactive | – |
| CCC(=O)N[C@@H](C[C@H](C)C(Cl)(Cl)Cl)C(=O)N1C(=O)C=C(OC)[C@@H]1C[C@H](C)CCl | inactive | – |
| CO[C@@H]1[C@H](O)[C@@H](C)O[C@@H](OC[C@@H]2C(C)OC(=O)/C=C/[C@H](C)C(O[C@@H]3O[C@H](C)CC4(OC(=O)O[C@@H]4C)C3O)[C@@H](C)CC(C)C(=O)/C=C/[C@H]3OC23)[C@@H]1OC (stereo not given in full) | inactive | – |
| C/C=C/[C@H]1[C@H]2C(=O)c3c(O)c(C)c(O)c(C)c3[C@]1(C(=O)O)C(=O)C=C2C | inactive | – |
| CC(C)=CC[C@H]1C[C@@]2(CC=C(C)C)C(=O)[C@](CC=C(C)C)(C(=O)C(C(=O)c3ccccc3)=C2O)C1(C)C | inactive | – |
| C=CC(C)(C)C(=O)[C@@H](C)[C@@H]1CC[C@@](C)(C=C)O1 | inactive | – |
| C=C[C@]1(C)CC[C@@H]([C@H](C)C(=O)/C=C/C(C)(C)O)O1 | inactive | – |
| O=C1CC(c2ccc(O)cc2)Oc2ccccc21 (stereo not given) | inactive | – |
| C=C1C[C@H]2O[C@@H]3[C@@H]4[C@H](CC[C@@](C)(O)[C@@H]42)[C@H](C)COC3(C)[C@@H](OC(=O)CCCCCCC)CC1=O (stereo not given in full) | inactive | – |
| CC[C@H](O)CCCCC[C@@H]1NC(=O)[C@H]2CCCCN2C(=O)[C@H]([C@H](C)CC)NC(=O)[C@H](Cc2cn(OC)c3ccccc23)NC1=O | inactive | – |
| C/C(=C\[C@H](C)C(=O)/C=C/CC1CC(=O)NC(=O)C1)[C@@H]1OC(=O)/C=C/CC/C=C/C[C@@H](O)[C@@H]1C | inactive | – |
| C[C@]12CCC[C@](C)(C(=O)O)[C@@H]1CC[C@@]1(C)c3cocc3CC[C@H]21 | inactive | – |
| C/C=C(/C)c1cc(O)c(C)c2c1Oc1cc(O)cc(C)c1C(=O)O2 | inactive | – |
| CC(=O)c1c(C)cc2c(c1O)C(=O)c1c(O)cc(O)cc1C2=O | inactive | – |
| COc1cc2c(cc1OC)[C@@H](c1ccc3c(c1)OCO3)C(C)C(C)C2=O (stereo not given in full) | inactive | – |
| COc1cc2oc3ccccc3c(=O)c2cc1OC | inactive | – |
| CC[C@@H](C)[C@H]1NC(=O)C(CC(C)C)NC(=O)[C@@H](CC(C)C)NC(=O)[C@H](Cc2c[nH]c3ccccc23)NC(=O)CNC(=O)[C@@H](CC(N)=O)NC1=O (stereo partly drawn) (cyclo(GW[dL][ξL][dI][dN])) | inactive | – |
| COc1cc(O)c(C(=O)[C@@H]2[C@H](CC=C(C)C)C(C)=CC[C@H]2c2ccccc2)c(O)c1 | inactive | – |
